Inconclusive results are not listed. Unmarked numbers belong to inactive results. Calls of active or inactive are those of the source. The call rests on the fitted dose curve; in most records, active means well fitted inhibition curve with a large enough effect; inconclusive means small, poorly fitted or top-dose-only effect; inactive means flat fitted curve, though single readings scatter.
Potency means the concentration at half of the fitted maximal effect.

The test system of this test is Zika virus NS2B-NS3 protease. As to the kind of experiment: Primary screen GU AMC qHTS for Zika virus inhibitors (AID 1347154). Further: nearly all actives have a fitted effect of over 70% in size.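 On activity change, negative = inhibition: 0% = no-inhibitor control and -100% = no-enzyme control.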 The note with it: Zika NS2B-NS3 unlinked protease, AMC fluorogenic substrate; series mostly up to 54.1 µM; activity change, negative = inhibition: at the top concentration. In a few lines: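 Unlinked Zika NS2B hydrophilic domain/NS3 protease domain noncovalent complex (25 nM final) in 10 mM Tris-HCl pH 8.0, 0.01% Tween 20, with AMC peptide substrate. Fluorescence (ex 340, em 450 nm) change over 15 min, room temperature; percent inhibition fitted to 4-parameter Hill equation.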
A general note: Quantitative high-throughput screening tests each substance at several concentrations.
On to `c1ccc(OCc2ccc(CCCN3CCOCC3)cc2)cc1`, for which the “activity change, negative = inhibition” value was -1.47%.

Regarding `CN=C(NC#N)NCCSCc1csc(N=C(N)N)n1`, the Potency result was “inactive”.

For the compound `CCCN1CCCC[C@H]1C(=O)Nc1c(C)cccc1C`, the “activity change, negative = inhibition” value was -5.64%.

As for `COC(=O)[C@@H]1CC2=CC(=O)CC[C@]2(C)[C@@]23O[C@@H]2C[C@@]2(C)[C@@H](CC[C@@]24CCC(=O)O4)[C@H]13`, the “activity change, negative = inhibition” value is -4.56%.

As for `OCc1ccccc1O`, the “activity change, negative = inhibition” value was -2.78%.

In the case of `CCN1CCN(c2cc3c(cc2F)c(=O)c(C(=O)O)cn3C2CC2)CC1`, the “activity change, negative = inhibition” value is -17.2%.

With `CCn1cc(C(=O)O)c(=O)c2cnc(N3CCCC3)nc21`, the activity change, negative = inhibition is 1.94% [at 6.83 µM].

Consider `COc1cc(/C=C/C(=O)O[C@H]2CC[C@]34C[C@]35CC[C@]3(C)[C@@H]([C@H](C)CCC=C(C)C)CC[C@@]3(C)[C@@H]5CC[C@H]4C2(C)C)ccc1O`, for which the “activity change, negative = inhibition” value is -3.02%.

In the case of `Clc1ccc2c(c1)CCc1cccnc1C2=C1CCNCC1`, the Potency entry was “inactive”.

Regarding `COc1cc2c(cc1OC)[C@@H]1CC(=O)[C@@H](CC(C)C)CN1CC2`, the Potency result was “inactive”.

With `CC(C)(C(=O)c1cccnc1)c1cccnc1`, the “activity change, negative = inhibition” value was -0.652%.

Consider `Cc1ccc(O)c2ncccc12`, for which the “activity change, negative = inhibition” value is 0.535%.

With `C[C@H](CCC(=O)O)[C@H]1CC[C@H]2[C@@H]3C(=O)C[C@@H]4CC(=O)CC[C@]4(C)[C@H]3CC(=O)[C@]12C`, the “activity change, negative = inhibition” value was -4.55%.

For the compound `CNCC[C@@H](Oc1ccccc1C)c1ccccc1`, the Potency result is “inactive”.

For `Oc1c(I)cc(Cl)c2cccnc12`, the “activity change, negative = inhibition” value was -10.6%.

Consider `CC(O)C(=O)O` (centres undefined), for which the “activity change, negative = inhibition” value is 2.75%.

Take `CC(C)n1nc(-c2cc3cc(O)ccc3[nH]2)c2c(N)ncnc21`: the “activity change, negative = inhibition” value is -4.49%.

For `CCCCCC=CCC=CCCCCCCCC(=O)OCC`, the “activity change, negative = inhibition” value is -14%.

For `C[C@]12C=CC(=O)C=C1CC[C@@H]1[C@@H]2[C@@H](O)C[C@@]2(C)[C@H]1CC[C@]2(O)C(=O)CO`, the “activity change, negative = inhibition” value was 2%.

Turning to `C[C@H](O)C(=O)Nc1c(I)c(C(=O)NC(CO)CO)c(I)c(C(=O)NC(CO)CO)c1I`, the “activity change, negative = inhibition” value is -6.58%.

On to `OC(CCN1CCCCC1)(c1ccccc1)c1ccccc1`, for which the “activity change, negative = inhibition” value is 0.116%.

Consider `CCOC(=O)c1cccc(N)c1`, for which the “activity change, negative = inhibition” value was -8.25%.

For the compound `CCOc1ccc2nc3cc(N)ccc3c(N)c2c1`, the Potency was 31.6 µM (active).

In the case of `NC(CS)C(=O)O` (centres undefined), the “activity change, negative = inhibition” value is 0.751%.

Regarding `CC(=O)OCC(=O)[C@@]1(OC(C)=O)[C@@H](C)C[C@H]2[C@@H]3C[C@H](F)C4=CC(=O)C=C[C@]4(C)[C@@]3(F)[C@@H](O)C[C@@]21C`, the “activity change, negative = inhibition” value is -1.77%.

On to `C#C[C@]1(O)CC[C@H]2[C@@H]3CCC4=CC(=O)CC[C@@H]4[C@H]3CC[C@@]21C`, for which the “activity change, negative = inhibition” value was 2.43%.

Turning to `CN(C)CC/C=C1\c2ccccc2Sc2ccc(Cl)cc21`, the “activity change, negative = inhibition” value is -10.4%.

As to `O=c1ccc2ccccc2o1`, the “activity change, negative = inhibition” value is -5.6%.

Turning to `CCN(CC)CCNC(=O)COc1ccc(Cl)cc1`, the “activity change, negative = inhibition” value was -3.86%.

Turning to `C[C@]12CC[C@@H]3c4ccc(O)cc4CC[C@H]3[C@@H]1C[C@@H](O)[C@@H]2O`, the “activity change, negative = inhibition” value was -5.08%.

Turning to `CCCC(=O)O[C@]1(C(=O)CO)CC[C@H]2[C@@H]3CCC4=CC(=O)CC[C@]4(C)[C@H]3[C@@H](O)C[C@@]21C`, the “activity change, negative = inhibition” value is -0.591%.

In the case of `COc1cc2c(cc1OC)C(C(C(=O)N(CCc1ccc(OC)c(OC)c1OC)CCc1ccc(OC)c(OC)c1OC)c1ccccc1)=NCC2` (centres undefined), the “activity change, negative = inhibition” value was 19.2%.

Regarding `CCOc1ccc(Cc2nccc3cc(OCC)c(OCC)cc23)cc1OCC`, the “activity change, negative = inhibition” value was -4.09%.

Take `CC(=O)[C@H]1CC[C@H]2[C@@H]3C[C@H](C)C4=CC(=O)CC[C@]4(C)[C@H]3[C@@H](O)C[C@]12C`: the “activity change, negative = inhibition” value is -4.23%.

As to `Nc1ccc(C(=O)O)cc1`, the “activity change, negative = inhibition” value is -1.58%.

For the compound `CNC(=O)CN(CCN(CCN(CC(=O)[O-])CC(=O)NC)CC(=O)[O-])CC(=O)[O-].O.[Gd+3]`, the “activity change, negative = inhibition” value was -1.54%.

Regarding `NC(=O)c1cc[n+](CC2=C(C(=O)[O-])N3C(=O)[C@@H](NC(=O)Cc4cccs4)[C@H]3SC2)cc1`, the “activity change, negative = inhibition” value was -6.28%.

As for `CC1(C)O[C@@H]2C[C@H]3[C@@H]4CCC5=CC(=O)CC[C@]5(C)[C@@]4(F)[C@@H](O)C[C@]3(C)[C@]2(C(=O)CCl)O1`, the “activity change, negative = inhibition” value was -5.98%.

For `Cc1cc(O)c(C(C)C)cc1Cl`, the “activity change, negative = inhibition” value is -10.6%.

The record behind these values is PubChem BioAssay (NCATS).
